The results in this text go back to the supplement of paper PMC10849652.

Targets with a hit are over-represented here; the source holds about 7,900 in all. About 0.6% of all pairs of compound and target were hits.

Chain of UniProt Q6XR72 (Q6XR72 whole entry, looked up): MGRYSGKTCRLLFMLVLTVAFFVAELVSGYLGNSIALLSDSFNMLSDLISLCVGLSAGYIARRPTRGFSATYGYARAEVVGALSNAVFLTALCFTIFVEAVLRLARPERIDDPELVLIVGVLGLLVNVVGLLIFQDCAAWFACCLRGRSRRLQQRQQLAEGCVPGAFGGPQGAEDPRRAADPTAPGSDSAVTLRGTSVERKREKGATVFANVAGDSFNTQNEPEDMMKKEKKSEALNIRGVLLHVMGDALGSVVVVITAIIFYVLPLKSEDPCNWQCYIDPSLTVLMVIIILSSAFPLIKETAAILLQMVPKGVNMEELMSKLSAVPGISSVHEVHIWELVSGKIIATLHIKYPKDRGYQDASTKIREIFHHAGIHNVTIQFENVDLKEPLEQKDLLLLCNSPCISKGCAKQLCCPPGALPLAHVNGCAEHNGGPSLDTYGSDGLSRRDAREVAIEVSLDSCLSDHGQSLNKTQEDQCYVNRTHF
Chain of UniProt Q9BW92 (Q9BW92 whole entry, looked up): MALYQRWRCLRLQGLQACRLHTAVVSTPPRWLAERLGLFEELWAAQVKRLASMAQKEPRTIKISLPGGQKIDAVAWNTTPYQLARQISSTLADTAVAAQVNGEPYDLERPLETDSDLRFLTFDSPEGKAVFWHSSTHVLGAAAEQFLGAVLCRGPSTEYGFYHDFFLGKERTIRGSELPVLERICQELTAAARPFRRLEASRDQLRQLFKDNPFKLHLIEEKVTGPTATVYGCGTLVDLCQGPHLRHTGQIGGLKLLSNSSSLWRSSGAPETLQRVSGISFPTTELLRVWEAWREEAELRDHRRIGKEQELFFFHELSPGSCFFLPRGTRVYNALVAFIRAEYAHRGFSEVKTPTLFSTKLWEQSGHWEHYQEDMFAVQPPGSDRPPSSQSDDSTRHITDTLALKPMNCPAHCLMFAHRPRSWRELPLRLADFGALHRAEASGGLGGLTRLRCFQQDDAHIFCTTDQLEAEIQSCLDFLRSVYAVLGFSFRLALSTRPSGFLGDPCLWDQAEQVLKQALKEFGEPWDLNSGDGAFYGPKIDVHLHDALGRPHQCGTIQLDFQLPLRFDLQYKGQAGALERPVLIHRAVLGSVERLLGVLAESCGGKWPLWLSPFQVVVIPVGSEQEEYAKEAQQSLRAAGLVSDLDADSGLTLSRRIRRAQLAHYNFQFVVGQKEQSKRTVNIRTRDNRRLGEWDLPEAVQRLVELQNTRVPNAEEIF
Chain of UniProt O95772 (O95772 whole entry, looked up): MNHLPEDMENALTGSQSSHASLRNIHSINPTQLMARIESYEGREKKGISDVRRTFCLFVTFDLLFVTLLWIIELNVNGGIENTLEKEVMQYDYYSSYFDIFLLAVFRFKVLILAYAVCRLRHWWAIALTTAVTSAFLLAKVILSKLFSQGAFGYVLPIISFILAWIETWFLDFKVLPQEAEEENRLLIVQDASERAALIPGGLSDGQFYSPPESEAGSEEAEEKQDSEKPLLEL
Chain of UniProt Q9BTW9 (Q9BTW9 whole entry, looked up): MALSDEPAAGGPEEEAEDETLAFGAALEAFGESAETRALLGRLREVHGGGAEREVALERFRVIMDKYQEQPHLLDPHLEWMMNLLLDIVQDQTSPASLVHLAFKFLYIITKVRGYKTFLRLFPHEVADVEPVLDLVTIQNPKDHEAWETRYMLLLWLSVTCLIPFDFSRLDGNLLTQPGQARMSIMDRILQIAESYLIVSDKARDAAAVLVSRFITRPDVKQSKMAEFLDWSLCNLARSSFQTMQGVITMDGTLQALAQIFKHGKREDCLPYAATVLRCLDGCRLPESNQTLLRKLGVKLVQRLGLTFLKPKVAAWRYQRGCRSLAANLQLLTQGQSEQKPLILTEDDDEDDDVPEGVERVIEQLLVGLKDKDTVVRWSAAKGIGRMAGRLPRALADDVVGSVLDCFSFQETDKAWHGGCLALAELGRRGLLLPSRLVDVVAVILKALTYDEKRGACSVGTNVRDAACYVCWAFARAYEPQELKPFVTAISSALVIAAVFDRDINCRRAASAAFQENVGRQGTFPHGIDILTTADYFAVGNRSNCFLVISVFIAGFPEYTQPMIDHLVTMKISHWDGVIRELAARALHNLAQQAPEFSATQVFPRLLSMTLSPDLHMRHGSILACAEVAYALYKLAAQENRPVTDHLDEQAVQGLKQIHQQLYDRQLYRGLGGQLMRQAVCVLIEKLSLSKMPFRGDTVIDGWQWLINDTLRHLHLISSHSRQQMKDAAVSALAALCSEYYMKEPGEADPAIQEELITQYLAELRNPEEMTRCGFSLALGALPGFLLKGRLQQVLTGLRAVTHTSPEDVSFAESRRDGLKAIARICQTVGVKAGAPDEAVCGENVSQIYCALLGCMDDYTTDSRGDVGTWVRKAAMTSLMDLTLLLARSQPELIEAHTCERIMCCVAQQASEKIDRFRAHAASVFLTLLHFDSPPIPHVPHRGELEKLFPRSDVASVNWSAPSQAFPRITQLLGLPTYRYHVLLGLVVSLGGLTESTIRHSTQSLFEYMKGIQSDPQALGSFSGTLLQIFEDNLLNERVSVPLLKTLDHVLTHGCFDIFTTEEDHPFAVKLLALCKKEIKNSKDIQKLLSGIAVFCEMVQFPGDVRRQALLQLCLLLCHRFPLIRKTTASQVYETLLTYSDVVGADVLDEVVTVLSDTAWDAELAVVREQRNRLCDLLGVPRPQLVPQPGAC
Chain of UniProt P30626 (P30626 whole entry, looked up): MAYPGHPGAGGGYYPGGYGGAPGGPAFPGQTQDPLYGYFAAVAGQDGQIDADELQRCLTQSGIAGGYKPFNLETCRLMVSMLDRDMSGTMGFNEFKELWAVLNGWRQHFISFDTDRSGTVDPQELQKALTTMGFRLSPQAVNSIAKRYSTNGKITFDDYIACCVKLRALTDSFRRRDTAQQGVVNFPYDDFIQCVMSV
Chain of UniProt P55061 (P55061 whole entry, looked up): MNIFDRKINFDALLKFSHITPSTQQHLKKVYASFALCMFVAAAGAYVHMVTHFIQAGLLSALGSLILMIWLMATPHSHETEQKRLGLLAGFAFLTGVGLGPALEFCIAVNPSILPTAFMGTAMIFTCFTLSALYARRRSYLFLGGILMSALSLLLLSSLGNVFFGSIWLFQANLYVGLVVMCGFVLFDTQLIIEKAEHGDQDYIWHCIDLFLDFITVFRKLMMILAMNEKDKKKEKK
Chain of UniProt Q93075 (Q93075 whole entry, looked up): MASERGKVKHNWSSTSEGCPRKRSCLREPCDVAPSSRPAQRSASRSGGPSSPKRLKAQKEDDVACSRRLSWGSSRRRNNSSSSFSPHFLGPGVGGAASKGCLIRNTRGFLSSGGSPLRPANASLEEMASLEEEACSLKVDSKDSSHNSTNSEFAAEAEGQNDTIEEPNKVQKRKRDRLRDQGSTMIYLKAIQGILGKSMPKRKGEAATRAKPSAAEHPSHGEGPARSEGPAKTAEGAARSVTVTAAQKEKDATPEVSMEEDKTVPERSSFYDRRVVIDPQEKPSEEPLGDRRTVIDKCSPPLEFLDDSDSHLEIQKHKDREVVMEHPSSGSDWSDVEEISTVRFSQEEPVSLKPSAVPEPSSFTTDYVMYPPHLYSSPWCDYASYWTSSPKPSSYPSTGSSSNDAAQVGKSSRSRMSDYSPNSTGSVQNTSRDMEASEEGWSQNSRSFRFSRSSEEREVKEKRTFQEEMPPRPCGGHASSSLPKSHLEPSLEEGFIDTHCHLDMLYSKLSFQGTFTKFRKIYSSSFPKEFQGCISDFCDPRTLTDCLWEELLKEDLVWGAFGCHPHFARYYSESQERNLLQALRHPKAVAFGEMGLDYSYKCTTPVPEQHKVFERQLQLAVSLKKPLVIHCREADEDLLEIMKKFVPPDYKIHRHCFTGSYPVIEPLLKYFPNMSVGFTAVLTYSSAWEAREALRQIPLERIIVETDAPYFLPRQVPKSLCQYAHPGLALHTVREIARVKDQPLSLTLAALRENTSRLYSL
Chain of UniProt P51687 (P51687 whole entry, looked up): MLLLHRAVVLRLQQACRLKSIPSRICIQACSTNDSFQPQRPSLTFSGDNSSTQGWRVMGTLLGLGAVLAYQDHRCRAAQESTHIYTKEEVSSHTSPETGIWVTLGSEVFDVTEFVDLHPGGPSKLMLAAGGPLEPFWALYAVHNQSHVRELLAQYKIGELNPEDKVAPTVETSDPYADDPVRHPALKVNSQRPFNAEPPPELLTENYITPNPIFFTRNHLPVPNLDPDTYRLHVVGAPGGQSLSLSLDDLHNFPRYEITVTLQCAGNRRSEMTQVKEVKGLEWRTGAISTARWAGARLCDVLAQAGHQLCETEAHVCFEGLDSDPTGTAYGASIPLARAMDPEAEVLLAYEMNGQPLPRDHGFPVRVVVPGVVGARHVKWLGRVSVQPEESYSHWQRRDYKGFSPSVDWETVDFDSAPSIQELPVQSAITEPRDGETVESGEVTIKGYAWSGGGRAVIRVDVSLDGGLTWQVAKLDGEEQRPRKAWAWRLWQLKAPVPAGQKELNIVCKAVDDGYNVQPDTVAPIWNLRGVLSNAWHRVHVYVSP
Chain of UniProt Q9UNL2 (Q9UNL2 whole entry, looked up): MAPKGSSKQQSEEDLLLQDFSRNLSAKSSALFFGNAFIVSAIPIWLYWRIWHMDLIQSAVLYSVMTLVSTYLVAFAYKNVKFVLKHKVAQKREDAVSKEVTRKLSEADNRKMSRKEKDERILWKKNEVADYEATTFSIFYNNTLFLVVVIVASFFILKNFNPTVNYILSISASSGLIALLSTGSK
Chain of UniProt Q92844 (Q92844 whole entry, looked up): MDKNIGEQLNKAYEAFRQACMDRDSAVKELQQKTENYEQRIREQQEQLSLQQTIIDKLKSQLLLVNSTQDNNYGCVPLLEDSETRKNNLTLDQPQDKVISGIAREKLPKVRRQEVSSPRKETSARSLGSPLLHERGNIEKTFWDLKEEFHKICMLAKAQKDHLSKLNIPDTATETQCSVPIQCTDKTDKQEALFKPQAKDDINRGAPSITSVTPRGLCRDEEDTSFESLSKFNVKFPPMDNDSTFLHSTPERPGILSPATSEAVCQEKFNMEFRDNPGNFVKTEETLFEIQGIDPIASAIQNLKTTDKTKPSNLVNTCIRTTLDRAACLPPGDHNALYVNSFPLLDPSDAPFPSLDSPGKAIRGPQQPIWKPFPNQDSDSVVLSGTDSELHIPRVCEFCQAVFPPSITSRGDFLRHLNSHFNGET

Compound in the assay: CNC(=O)c1ccc(Nc2ncc(C(F)(F)F)c(NCc3nccnc3N(C)S(C)(=O)=O)n2)cc1 [defactinib]
Briefly: log2 fold change, soluble protein after heating vs DMSO (PISA); higher = thermal stabilisation; K562 cells, 10 uM, 30 min; active = over 0.2 and 3.5 SD of the protein, either way, in both replicates (recomputed). An outline of the steps:
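Aliquots of K562 cells (2×10^6 cells/mL) treated with 10 μM compound for 30 min were heated for 3 min over 48°C-58°C. After pooling and extraction in PBS with 0.5% NP-40 at 4°C, soluble protein from a 21,000xg, 90 min spin was quantified by TMTpro 16plex LC-MS/MS with channel sums equalised. Thermal stability is expressed against control samples, from duplicates, as a log2 fold change.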
As for SUGP1 (UniProt Q8IWZ8), the log2 fold change is -0.124 (inactive). To TBC1D9B (UniProt Q66K14) belongs -0.064 (inactive); to STARD3NL (UniProt O95772), -0.007 (inactive). On to SLC25A4 (UniProt P12235), for which the log2 fold change was 0.012 (inactive). For SLC30A10 (UniProt Q6XR72) the value was 0.012 (inactive).

As for SMC5 (UniProt Q8IY18), the log2 fold change was -0.05 (inactive). As for SRPRB (UniProt Q9Y5M8), the log2 fold change is 0.026 (inactive). Consider SPR (UniProt P35270), for which the log2 fold change is 0.237 (inactive). As for TANK (UniProt Q92844), the log2 fold change was 0.045 (inactive). For SLC4A2 (UniProt P04920), the log2 fold change was 0.028 (inactive). In the case of TMBIM6 isoform 2 (UniProt P55061), the log2 fold change was -0.007 (inactive). On to SLC25A42 (UniProt Q86VD7), for which the log2 fold change is 0.101 (inactive). With SLK isoform 2 (UniProt Q9H2G2), the log2 fold change was -0.089 (inactive). TBCD (UniProt Q9BTW9): the log2 fold change was -0.056 (inactive). To SUPT16H (UniProt Q9Y5B9) belongs -0.476 (active). Regarding SUOX (UniProt P51687), the log2 fold change was 0.031 (inactive). As for STK4 (UniProt Q13043), the log2 fold change was -0.002 (inactive). Turning to TK1 (UniProt P04183), the log2 fold change is -0.021 (inactive). Consider SSR3 isoform 2 (UniProt Q9UNL2), for which the log2 fold change was -0.006 (inactive). As to SRI (UniProt P30626), the log2 fold change is -0.108 (inactive). For the target TARS2 (UniProt Q9BW92), the log2 fold change was -0.033 (inactive). Regarding SNX11 (UniProt Q9Y5W9), the log2 fold change was -0.02 (inactive). For TATDN2 (UniProt Q93075) the value was 0 (inactive).
